Assay outcomes (PubChem BioAssay)
Sampled rows, rich in hits. Any-hit rate of the full collection: about 6.7%.
Anthrax LF prot: blocks Bacillus anthracis lethal factor protease | P15917 | multiplex microsphere protease cleavage assay, LF | inhibition, % at 10 µM | hit rate 0.12% among 360,000; in the data active means inhibition above about 30%; inconclusive means no clear call, values can overlap the other calls; further: plate controls were buffer without enzyme for full effect and enzyme alone for no effect
Target sequence (P15917 whole entry, looked up): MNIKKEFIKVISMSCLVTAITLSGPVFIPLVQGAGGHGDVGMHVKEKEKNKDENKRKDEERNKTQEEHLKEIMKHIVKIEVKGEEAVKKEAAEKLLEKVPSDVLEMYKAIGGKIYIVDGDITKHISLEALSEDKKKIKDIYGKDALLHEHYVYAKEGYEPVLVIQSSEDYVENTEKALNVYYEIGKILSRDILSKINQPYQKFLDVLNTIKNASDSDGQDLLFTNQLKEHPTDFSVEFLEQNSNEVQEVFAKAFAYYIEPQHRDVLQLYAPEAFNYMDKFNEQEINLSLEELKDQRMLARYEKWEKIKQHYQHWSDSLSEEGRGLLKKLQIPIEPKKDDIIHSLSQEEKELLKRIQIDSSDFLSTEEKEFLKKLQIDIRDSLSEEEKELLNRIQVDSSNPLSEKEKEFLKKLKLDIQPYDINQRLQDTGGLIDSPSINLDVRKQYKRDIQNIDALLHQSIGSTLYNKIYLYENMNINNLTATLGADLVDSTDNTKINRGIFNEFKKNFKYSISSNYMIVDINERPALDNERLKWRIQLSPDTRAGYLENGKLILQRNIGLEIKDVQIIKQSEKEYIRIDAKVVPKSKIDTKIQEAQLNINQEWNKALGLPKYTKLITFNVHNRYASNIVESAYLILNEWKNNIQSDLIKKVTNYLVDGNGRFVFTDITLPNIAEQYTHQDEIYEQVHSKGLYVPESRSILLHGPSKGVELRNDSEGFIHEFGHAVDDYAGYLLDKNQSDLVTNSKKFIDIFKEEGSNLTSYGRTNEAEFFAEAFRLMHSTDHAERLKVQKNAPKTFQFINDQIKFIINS
GDH-TPI counter-1: inhibits GDH-TPI coupling enzymes, artifact for Mtb FBA screen; GDH-TPI coupled enzyme counterscreen, NADH absorbance; inhibition, % at 4.8 µM; hit rate 1.2% among 360,000; AID 588335; in the data active means inhibition above about 30%;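 further: 0% = DMSO wells and 100% = wells lacking the enzyme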
BoNT A protease: BoNT A light chain protease inhibition | inhibition, % at 10 µM | multiplex microsphere protease substrate cleavage, flow cytometry | hit rate 0.17% among 360,000; in the data active means inhibition above about 30%; inconclusive means no clear call, values can overlap the other calls; further: plate controls were buffer without enzyme for full effect and enzyme alone for no effect
FBA Mtb inh: inhibitors of M. tuberculosis fructose-bisphosphate aldolase | P9WQA3 | purified M. tuberculosis FBA, fluorescence read-out | inhibition, % at 1 µM | hit rate 2.3% among 360,000;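 further: 0% = vehicle and 100% = reference inhibitor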
BoNT-F LC inh: BoNT F light chain protease inhibition. Multiplex microsphere protease cleavage assay, flow cytometry. inhibition, % at 10 µM. hit rate 0.22% among 360,000. AID 588497; in the data active means inhibition above about 35%, passing the limit was not always enough; inconclusive means no clear call, values can overlap the other calls; further: plate controls were buffer without enzyme for full effect and enzyme alone for no effect
Bead autofluor: counter-screen for toxin protease inhibitors: compound fluorescence; AID 624483; compound autofluorescence counterscreen, microsphere flow cytometry; hits give high values; fluorescence intensity (test concentration not listed); hit rate 3.1% among 360,000; in the data active means fluorescence intensity above about 16000; inconclusive means no clear call, values can overlap the other calls
Mtb FBA inh conf: confirmation of M. tuberculosis fructose-bisphosphate aldolase inhibitors | shares compounds with FBA Mtb inh | purified M. tuberculosis FBA, fluorescence read-out | inhibition, % at 1 µM | hit rate 78% among 5,600 | AID 651616;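 further: 0% = vehicle wells and 100% = reference inhibitor wells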
GDH-TPI counter-2: GDH-TPI inhibition counter-screen for FBA inhibitors; shares compounds with FBA Mtb inh; GDH-TPI coupled enzyme counterscreen, fluorescence; inhibition, % at 1 µM; hit rate 81% among 5,600; AID 652141; in the data active means inhibition above about 10%
An asterisk follows results filed as active; ? = inconclusive; . = no result given; + = active, no number. Unless noted, no stated cut-off is given here; in the data, active means inhibition above about 27%; inactive means the rest.

SMILES	Anthrax LF prot	GDH-TPI counter-1	BoNT A protease	FBA Mtb inh	BoNT-F LC inh	Bead autofluor	Mtb FBA inh conf	GDH-TPI counter-2
O=C(CSc1nc2nc(-c3cccs3)cc(C(F)(F)F)c2c(=O)[nH]1)Nc1ccc(F)c(F)c1	-1	11	0	20	-4	2267	.	.
Cc1ccc(C(=O)Nc2ccc(CN3CCCCC3)cc2)c(C)c1	-3	2	-1	4	0	5685	.	.
COCCOC(=O)c1c(C)n(C)c2ccc(OC(=O)c3ccccc3F)cc12	-22	2	-1	0	11	3227	.	.
CC(=O)Oc1ccc(N2C(=O)CCC2=O)cc1	9	1	1	2	?	3030	.	.
COc1ccccc1NC(=O)c1cc(S(=O)(=O)N2CCc3ccccc32)ccc1F	0	6	1	2	2	5319	.	.
COc1cc(C2Nc3ccccc3C(=O)N2c2ccc(Cl)cc2)c(Cl)cc1OCC(=O)O (stereo unspecified)	-1	0	0	70*	1	2132	115*	83*
CCC(C)NC(=O)c1ccc2c(c1)N(Cc1ccccc1)C(=O)CS2 (stereo unspecified)	-5	4	0	97*	0	3175	68*	78*
COc1cc(CNC(C)(C)CO)cc(Br)c1OCc1ccc(Cl)cc1	-1	2	0	1	-4	2497	.	.
Cc1n[nH]c(C)c1S(=O)(=O)N1CCC(C(=O)N2CCn3c2nc2ccccc23)CC1	-5	-6	-1	0	-3	9581	.	.
CC1=C(C)C(=O)N(C(C)CCc2ccccc2)C1=O (stereo unspecified)	5	8	-4	40*	?	3699	89*	75*
CCOC(=O)C1CCN(C(=O)Cn2cnc3sc(C)c(S(=O)(=O)N4CCC(C)CC4)c3c2=O)CC1	3	-2	0	78*	1	3039	186*	143*
O=C(OCC(=O)N(CCc1ccccc1)Cc1ccccc1)c1ccccc1NCCO	-1	-8	3	66*	8	4970	164*	106*
O=[N+]([O-])c1cc(-c2ccc(/C=N\n3cnnc3)o2)cc([N+](=O)[O-])c1	-16	29	-20	-1	-37	3142	.	.
O=C(CCN1C(=O)c2cccc3cccc(c23)C1=O)NCc1cccnc1	3	20	-1	35*	-3	2573	2	-4
COc1cccc(CNC(=O)c2ccncc2)c1	-3	-14	0	4	16	4679	.	.
O=C(c1ccc(COc2ccc3ccccc3c2)o1)N1N=C(C(F)F)CC1(O)C(F)F (stereo unspecified)	-6	-1	-1	-6	-11	11512	.	.
COC(=O)C(Cc1c[nH]c2ccccc12)NC(=O)C(=O)c1c[nH]c2ccccc12 (stereo unspecified)	-3	5	-1	-1	2	5238	.	.
COCCCn1c(=N)c(C(N)=S)cc2c(=O)n3cccc(C)c3nc21	-22	10	12	73*	-61	3064	57*	42*
Cc1cc(OCC(=O)NC2CC2)c2c(C)cc(=O)oc2c1	0	4	-2	80*	-7	6467	51*	38*
O=C(COc1ccc2c3c(c(=O)oc2c1)CCCC3)NCCCN1CCOCC1	-2	23	0	29*	-1	4239	89*	64*
COC(=O)c1ccc(C(=O)OC)c(=O)[nH]1	5	7	-5	62*	-14	4030	3	0
CCN(CC)CCCN(C)C(=O)Cn1nc(Cc2ccncc2)c2ccccc2c1=O	1	-3	-4	4	-8	4407	.	.
O=C(COc1ccc2c(c1)oc(=O)c1ccccc12)NCC1CCC(C(=O)O)CC1 (stereo unspecified)	-3	19	0	34*	-5	6060	90*	54*
COCCCNC(=O)/C(C#N)=C/c1c(N2CCN(c3ccccc3)CC2)nc2ccccn2c1=O	6	6	-1	91*	-12	3861	112*	121*
COc1cc(C(=O)N2C[C@@H]3CCC[C@H]2C3)ccc1OC1CCN(C(C)=O)CC1	-3	-1	-7	1	?	?	.	.
SMILES	Anthrax LF prot	GDH-TPI counter-1	BoNT A protease	FBA Mtb inh	BoNT-F LC inh	Bead autofluor	Mtb FBA inh conf	GDH-TPI counter-2
CC(C)(C)c1ccc(C2SCC(=O)N2c2cccc(C(=O)O)c2)cc1 (stereo unspecified)	5	-2	-1	0	-9	3409	.	.
Cc1ccc2c(N)c(C)ccc2c1	-5	13	1	49*	12	3425	-2	-6
CCc1cc(=O)oc2cc(C)cc(OCC(=O)NC(Cc3ccc(Cl)cc3)C(=O)O)c12 (stereo unspecified)	0	2	0	61*	3	5145	44*	43*
CC(=O)OCC(=O)c1ccc2ccn(C(C)=O)c2c1	-1	15	1	36*	4	10837	15	20*
COc1ccc2c(c1)c1ncn(Cc3ccc(F)cc3)c(=O)c1n2C	.	1	.	51*	.	.	3	-2
COc1cccc(-c2c(C(=O)N/N=C/c3cccnc3)nnn2-c2nonc2N)c1	.	8	.	-1	.	.	.	.
CC1Cc2ccccc2N1C(=O)CSc1nc(-c2ccccc2)cs1 (stereo unspecified)	-4	12	0	0	-1	2181	.	.
CC(NC(=O)c1ccco1)C1CCCO1 (stereo unspecified)	1	6	0	1	-5	7703	.	.
CCOC(=O)c1cnn2c(N)c(C#N)cnc12	0	26	-1	29*	-4	3522	51*	37*
COc1ccccc1-c1nnc(N)s1	-4	4	1	46*	2	3453	86*	76*
Cc1cccc(C)c1NC(=O)C1CCCN(CCCc2ccccc2)C1 (stereo unspecified)	0	4	-1	1	-6	4935	.	.
COc1ccc2c(c1OC)c(=O)n1c3ccc(OC(C)C(=O)NCCN4CCOCC4)cc3c3ccnc2c31 (stereo unspecified)	-3	6	1	91*	-9	5011	84*	68*
O=C(C(=O)N1CCOCC1)c1cn(CC(=O)N2CCc3ccccc3C2)c2ccccc12	-2	10	0	0	0	4264	.	.
COc1cc(C2NC(=O)NC(c3ccccc3)=C2C(C)=O)c(Cl)cc1OCC(=O)O (stereo unspecified)	-2	7	0	-3	-3	2236	.	.
N#Cc1nc(-c2ccc(OCc3ccccc3)cc2)oc1N1CCOCC1	0	8	0	7	2	10267	.	.
COc1cccc(-c2nnc(SCC(=O)Nc3cc(C)on3)n2C)c1	-6	-4	1	-2	5	5759	.	.
CCC(=O)Nc1c(S(=O)(=O)c2ccc(C)cc2)c2nc3ccccc3nc2n1C(C)c1ccccc1 (stereo unspecified)	1	5	6	58*	-3	2205	50*	30*
CC(=O)NN1CCc2cc3ccc(C)cc3nc21	-2	15	8	40*	-14	2925	-1	0
N#Cc1ccc(-c2ccc(OCC(=O)NCC(=O)Nc3ccc(F)c(F)c3F)cc2)cc1	-1	11	1	30*	4	2510	+	+
CC1CCN(C(=O)c2ccc(CNc3c(N4CCCC4)c(=O)c3=O)cc2)CC1	-1	6	-1	-3	-6	5058	.	.
